# Screens (PubChem BioAssay)
# KKLEB tox: CF airway cell cytotoxicity counter-screen. KKLEB CF airway cells viability, ATPlite luminescence, overnight; active compounds read low; cells stimulated with P. aeruginosa culture filtrate. activity change (cytotoxicity), % at 5 µM. hit rate 0.36% among 360,000. AID 602141;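 active means corrected activity change at or below -50% at 5 µM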
# CF NFkB block: cystic fibrosis NF-kB activation inhibition; KKLEB NF-kB-GFP reporter, PAF-induced, GFP fluorescence overnight; inhibition, % at 5 µM; hit rate 0.86% among 360,000; AID 588850;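 active means at least 50% inhibition at 5 µM, scaled per plate between neutral and stimulator controls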;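 further: PAF is a Pseudomonas aeruginosa culture filtrate used as stimulus; plate controls were PAF-stimulated DMSO wells for no effect and unstimulated DMSO wells for full effect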
# HIF-2a block: inhibitors of HIF-2a; 786-0 RCC cells HIF-2a reporter, luciferase luminescence, overnight; inhibition, % at 18.8 µM; hit rate 0.72% among 360,000; AID 624352;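 active means inhibition of the luminescence signal of 40% or more relative to plate controls, in a single-dose primary screen at 18.75 µM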
# Peg3 prom inh: inhibitors of Peg3 promoter; inhibition, % at 20 µM; hit rate 1.7% among 360,000; HeLa PEG-Prom luciferase reporter, luminescence, overnight;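 active means inhibition of at least 50% at 20 µM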
# TWEAK-Fn14 inh: inhibitors of TWEAK-Fn14 interaction signaling | hit rate 2% among 360,000 | TWEAK-stimulated Fn14 reporter cells, luciferase luminescence, 8 h | inhibition, % at 10 µM; in the data active means inhibition above about 50%
# TROY NFkB inh: TROY signaling inhibition; Q293 LMP1-TROYcd NF-kB luciferase reporter, 4 h; inhibition, % at 10 µM; hit rate 0.98% among 360,000; AID 1347056;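 active means compounds whose plate-normalised and pattern-corrected inhibition of the luciferase reporter signal at the single screening dose is 50% or more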
# The depositor's hits bear a star. Compounds with a hit are over-represented: about 4% of the library has one in this group of screens.
SMILES,KKLEB tox,CF NFkB block,HIF-2a block,Peg3 prom inh,TWEAK-Fn14 inh,TROY NFkB inh
CC(C)CCNC(=O)C(c1ccc(O)cc1)N(Cc1cccs1)C(=O)C1COc2ccccc2O1 (configuration not stated),-3,5,-8,51*,55*,28
COc1cc2ccnc(C=O)c2cc1OC,-26,86*,6,28,56*,2
CC(=O)/C(C(=N)N1CCN(c2cccc(Cl)c2)CC1)=C(\C)O,-1,11,-3,0,75*,57*
O=C1c2cccnc2-c2ncccc21,-12,-5,8,-1,5,-1
CCc1nc2ccc(C(=O)NCCC(C)C)cn2c1N(C)Cc1ccc(OC)cc1,-19,31,9,18,-49,-13
COc1cccc(-c2cnc(C(O)c3ccc(F)c(C)c3)[nH]2)c1 (configuration not stated),-6,15,-53,3,3,-14
CCOc1ccc(C(=O)C(CCC(CN(C)C)C(=O)c2ccc(OCC)cc2)CN(C)C)cc1 (configuration not stated),-100*,96*,93*,106*,102*,50*
COc1cccc(C(=O)Nc2ccc(-c3nc4ccccc4o3)c(O)c2)c1,-22,-16,-128,-84,6,21
O=S(=O)(c1ccc(OC(F)(F)F)cc1)N1CCC(O)(c2cccc(C(F)(F)F)c2)CC1,2,3,15,19,16,58*
CC(C)NC(=O)CN1C(=O)c2ccccc2S1(=O)=O,2,3,4,0,-12,-28
CCCCCN=Cc1c(C)[nH]n(-c2nc3ccccc3s2)c1=O,-7,-2,10,39,87*,39
CCN1CCN(c2ccc(S(=O)(=O)N3CCOCC3)cc2NC(=O)c2cccc([N+](=O)[O-])c2)CC1,6,-19,6,2,6,5
COC(=O)c1sc(NC(=O)c2ccco2)nc1C,1,7,-121,-111,12,-23
CCOc1cc(/C=C2\CN(C)C/C(=C\c3ccc(O)c(OCC)c3)C2=O)ccc1O,-9,63*,92*,103*,104*,28
O=C(ONC1=NCCCCC1)c1ccc(Cl)cc1,-15,9,30,101*,-94,-12
CCOCCCn1c(SCc2nc3ccccc3s2)nc2ccccc2c1=O,-2,13,-268,-290,73*,53*
N#CCCN(C(=O)COC(=O)c1nc(Cl)ccc1Cl)c1ccccc1,-5,12,4,-4,2,-2
CCOC(=O)c1c(-c2ccccc2)oc2ccc(OCC(O)CNCCN(C)C)cc12 (configuration not stated),-14,-3,10,100*,-81,-71
O=C(Cc1ccc(NC(=O)C2CCN(C(=O)c3ccccc3)CC2)cc1)Nc1cccc(C(=O)N2CCCCC2)c1,-10,-19,10,-4,-31,5
C=CC(=O)N1C/C(=C/c2ccc(Cl)cc2)C(=O)/C(=C\c2ccc(Cl)cc2)C1,-97*,87*,83*,103*,107*,85*
C=CCn1c(SCC(=O)c2cccs2)nc2sc(CC)cc2c1=O,-26,0,-15,12,79*,41
O=C(Nc1ncccc1O)c1ccc2c(c1)OCCO2,6,-15,-211,-146,-5,-4
CC1CCC2(CC1)NC(=O)N(CC(=O)c1ccc(Cl)s1)C2=O (configuration not stated),-3,14,-8,-11,-20,-17
O=C(O)c1ccc2noc(-c3ccccc3)c2c1,14,4,-172,-170,-41,-43
Cc1cccc2cc3c(N)c(C(=O)Nc4ccc(N5CCOCC5)cc4)sc3nc12,-31,-60,-21,56*,58*,51*
SMILES,KKLEB tox,CF NFkB block,HIF-2a block,Peg3 prom inh,TWEAK-Fn14 inh,TROY NFkB inh
COC(=O)c1c(NC(=O)CCl)sc(C(=O)N2CCOCC2)c1C,-40,50*,-2,37,2,-2
Cc1cc(NC2CCCC2)n2ncc(-c3ccccc3)c2n1,-42,8,-21,-65,90*,81*
COc1ccc(CCNC(=O)c2ccc3c(c2)OCCO3)cc1,5,7,-199,-171,-15,-45
O=C(C[C@H]1C[C@H](C(=O)N2CCCCC2)[C@@]2(CCc3ccccc3)c3[nH]c4ccc(Cl)cc4c3CCN2C1=O)NCc1cccc(C(F)(F)F)c1,-29,43,3,5,53*,16
COCCCNC(=O)[C@H](CSCc1ccccc1)N1Cc2ccccc2C1=O,6,16,-8,-24,-16,4
O=C(CSc1ncnc2scc(-c3ccc(Cl)cc3)c12)NCc1ccc2c(c1)OCO2,-4,-7,27,27,86*,-2
C/C(=N\Nc1nc2ccc(Cl)cc2o1)c1ccccc1,0,-6,8,7,10,1
